# Laboratory results reported in the supplement of paper PMC8728848.
# The sample as a whole holds a higher share of the strongest signals than the screen did.
# B1: LlpA1 (Pseudomonas fluorescens), Q4KHC3 (protein)
# chain: MGSSHHHHHHSSGLVPRGSHMAWIRYDFTDNGSSVLPARYYMAPNQYLQSPNKRFKLLFQADGNLALYDGAQLAWVADQNTPFTNVSKGNKKDPMMVFMNYGFVLDDPLRGRIWSTTPSDPTMGSREDASLRAFTQVQDDGNIVTVDTIPHWYAPNGRVFTPAVGAAMIIGGTTELVPGQFYSAGEHSLVFQGDGNLVVYGPNSSVIWATYTQNKGGVRCVMQEDGNLVIYAANNGVVWQSGTGGHPGATIRLQANGSFTIVTERPVWARFGYTPTIKPPRVFYPDHKWKTGSYTWNNVF
# Tests used:
# Test in all cases: glycan array binding signal (z-score within array); higher = stronger binding
# Details in all cases: glycan notation: IUPAC condensed, linker removed
# [1] = target: Gal(b1-4)GlcNAc(b1-3)Gal(b1-4)GlcNAc(b1-3)[Gal(b1-4)GlcNAc(b1-3)Gal(b1-4)GlcNAc(b1-6)]GalNAc
# Method in brief: (§1)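 Arrays were curated from the Consortium for Functional Glycomics database, 3228 in total, and kept only where the protein sequence was available. Binding is expressed as a within-array Z-score. This score was averaged across arrays of the same protein sequence at different concentrations or buffers and across linkers, and negative values can be read as non-binding.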
# [2] = target: Gal(b1-4)GlcNAc(b1-3)GalNAc
# Method in brief: as §1
# Gal3S(b1-4)Glc6S = target: Gal3S(b1-4)Glc6S
# Method in brief: as §1
# [3] = target: Gal3S(b1-4)[Fuc(a1-3)]Glc
# Method in brief: as §1
# Gal4S(b1-4)GlcNAc = target: Gal4S(b1-4)GlcNAc
# Method in brief: as §1
# Gal6S(b1-4)GlcNAc = target: Gal6S(b1-4)GlcNAc
# Method in brief: as §1
# [4] = target: GalNAc(b1-3)Gal(a1-6)Gal(b1-4)Glc
# Method in brief: as §1
# GalNAc(b1-4)GlcNAc6S = target: GalNAc(b1-4)GlcNAc6S
# Method in brief: as §1
# GalNAc6S(b1-4)GlcNAc = target: GalNAc6S(b1-4)GlcNAc
# Method in brief: as §1
# Glc(a1-4)Glc = target: Glc(a1-4)Glc
# Method in brief: as §1
# Glc(b1-4)Glc = target: Glc(b1-4)Glc
# Method in brief: as §1
# [5] = target: GlcNAc(b1-3)Gal(b1-4)GlcNAc(b1-3)Gal(b1-4)GlcNAc(b1-3)Gal(b1-4)GlcNAc(b1-2)Man(a1-3)[GlcNAc(b1-3)Gal(b1-4)GlcNAc(b1-3)Gal(b1-4)GlcNAc(b1-3)Gal(b1-4)GlcNAc(b1-2)Man(a1-6)]Man(b1-4)GlcNAc(b1-4)[Fuc(a1-6)]GlcNAc
# Method in brief: as §1
# GlcNAc(b1-4)GlcNAc = target: GlcNAc(b1-4)GlcNAc
# Method in brief: as §1
# Kdn(a2-3)Gal(b1-3)GlcNAc = target: Kdn(a2-3)Gal(b1-3)GlcNAc
# Method in brief: as §1
# [6] = target: Man(a1-2)Man(a1-3)[Man(a1-2)Man(a1-6)]Man(a1-6)[Man(a1-2)Man(a1-2)Man(a1-3)]Man(b1-4)GlcNAc(b1-4)GlcNAc
# Method in brief: as §1
# [7] = target: Man(a1-3)[Man(a1-6)]Man(b1-4)GlcNAc(b1-4)[Fuc(a1-6)]GlcNAc
# Method in brief: as §1
# [8] = target: Neu5Ac(a2-3)Gal(b1-3)]Neu5Ac(a2-3)Gal(b1-4)]GlcNAc
# Method in brief: as §1
# [9] = target: Neu5Ac(a2-3)Gal(b1-4)GlcNAc(b1-3)Gal(b1-4)GlcNAc(b1-3)Gal(b1-4)GlcNAc(b1-2)Man(a1-3)[Neu5Ac(a2-3)Gal(b1-4)GlcNAc(b1-3)Gal(b1-4)GlcNAc(b1-3)Gal(b1-4)GlcNAc(b1-2)Man(a1-6)]GalNAc
# Method in brief: as §1
# [10] = target: Neu5Ac(a2-3)Gal(b1-4)GlcNAc(b1-3)GalNAc
# Method in brief: as §1
# [11] = target: Neu5Ac(a2-3)Gal(b1-4)[Fuc(a1-3)]GlcNAc(b1-3)GalNAc
# Method in brief: as §1
# [12] = target: Neu5Ac(a2-6)Gal(b1-3)GlcNAc(b1-3)[Gal(b1-4)GlcNAc(b1-6)]Gal(b1-4)Glc
# Method in brief: as §1
# [13] = target: Neu5Ac(a2-6)Gal(b1-4)GlcNAc(b1-2)Man(a1-3)[GlcNAc(b1-2)Man(b1-4)GlcNAc(b1-2)Man(a1-6)]Man(b1-4)GlcNAc(b1-4)GlcNAc
# Method in brief: as §1
# [14] = target: Neu5Ac(a2-6)Gal(b1-4)GlcNAc(b1-2)Man(a1-3)[GlcNAc(b1-4)][Neu5Ac(a2-6)Gal(b1-4)GlcNAc(b1-2)Man(a1-6)]Man(b1-4)GlcNAc(b1-4)GlcNAc
# Method in brief: as §1
# [15] = target: Neu5Ac(a2-6)Gal(b1-4)GlcNAc(b1-6)[Gal(b1-3)]GalNAc
# Method in brief: as §1
# [16] = target: Neu5Ac(a2-6)GalNAc(b1-4)GlcNAc6S
# Method in brief: as §1
# [17] = target: Neu5Ac(a2-8)Neu5Ac(a2-3)Gal(b1-4)GlcNAc
# Method in brief: as §1
# [18] = target: Neu5Ac(a2-8)Neu5Gc(a2-3)Gal(b1-4)GlcNAc
# Method in brief: as §1
binder,measurement,setting,value
B1,glycan array binding signal (z-score),[1],2.36
same,glycan array binding signal (z-score),[2],-0.927
same,glycan array binding signal (z-score),Gal3S(b1-4)Glc6S,-0.494
same,glycan array binding signal (z-score),[3],-0.518
same,glycan array binding signal (z-score),Gal4S(b1-4)GlcNAc,0.315
same,glycan array binding signal (z-score),Gal6S(b1-4)GlcNAc,0.079
same,glycan array binding signal (z-score),[4],0.158
same,glycan array binding signal (z-score),GalNAc(b1-4)GlcNAc6S,1.64
same,glycan array binding signal (z-score),GalNAc6S(b1-4)GlcNAc,1.35
same,glycan array binding signal (z-score),Glc(a1-4)Glc,0.211
same,glycan array binding signal (z-score),Glc(b1-4)Glc,-1.02
same,glycan array binding signal (z-score),[5],1.27
same,glycan array binding signal (z-score),GlcNAc(b1-4)GlcNAc,0.141
same,glycan array binding signal (z-score),Kdn(a2-3)Gal(b1-3)GlcNAc,-0.948
same,glycan array binding signal (z-score),[6],0.448
same,glycan array binding signal (z-score),[7],-0.367
same,glycan array binding signal (z-score),[8],0.082
same,glycan array binding signal (z-score),[9],2.75
same,glycan array binding signal (z-score),[10],-0.31
same,glycan array binding signal (z-score),[11],0.206
same,glycan array binding signal (z-score),[12],-0.201
same,glycan array binding signal (z-score),[13],2.45
same,glycan array binding signal (z-score),[14],-0.209
same,glycan array binding signal (z-score),[15],0.228
same,glycan array binding signal (z-score),[16],-0.028
same,glycan array binding signal (z-score),[17],-0.552
same,glycan array binding signal (z-score),[18],8.89
